Screening results (PubChem)
Only some compounds are listed: those with a hit (about 1.2% of all), similar ones and a draw of the others.
AF4-AF9 inh – inhibitors of human MLL-AF4/AF9 interaction. AID 651704. P42568. inhibition, % at 10 µM. AlphaScreen, biotin-AF4 peptide binding to FLAG-AF9. 350,000 tested, 0.47% active;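 active = every replicate reaching a set inhibition limit, whatever the replicate mean, cut at about 25% in these data; inconclusive = mean inhibition reaches that limit but some replicates miss it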;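 also: 0% = plate neutral control median and 100% = total signal loss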
RAD52 anneal inh – RAD52 (human) annealing inhibition; 360,000 tested, 0.46% active; inhibition, % at 18.7 µM; P43351; recombinant RAD52 DNA annealing, FRET fluorescence;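 active = every replicate showing at least 50% inhibition; inconclusive = mean inhibition at least 50% but not in every replicate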
Target sequence (P43351 whole entry, looked up): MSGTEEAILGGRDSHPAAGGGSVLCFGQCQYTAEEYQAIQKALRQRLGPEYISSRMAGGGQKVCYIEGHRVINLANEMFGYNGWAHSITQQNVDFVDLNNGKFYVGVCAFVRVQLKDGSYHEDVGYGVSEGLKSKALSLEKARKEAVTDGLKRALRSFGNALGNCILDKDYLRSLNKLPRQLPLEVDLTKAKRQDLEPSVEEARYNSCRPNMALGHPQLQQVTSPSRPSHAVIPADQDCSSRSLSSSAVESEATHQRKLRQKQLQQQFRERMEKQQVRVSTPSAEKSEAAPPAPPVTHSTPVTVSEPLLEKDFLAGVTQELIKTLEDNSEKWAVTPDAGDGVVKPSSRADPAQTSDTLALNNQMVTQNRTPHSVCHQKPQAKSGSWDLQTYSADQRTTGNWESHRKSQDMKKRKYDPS
RAD54 inh – RAD54 (human) branch migration inhibition | inhibition, % at 10.4 µM | RAD54 Holliday junction branch migration, FAM/BHQ fluorescence | 360,000 tested, 0.14% active | AID 602329 | Q92698;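 active = mean normalized replicate activity at least 40 and at least half of replicates scoring 40 or more; inconclusive = only one of the two criteria met; inactive = mean below 40 and under half of replicates reaching 40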;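 also: 0% = median of neutral control wells and 100% = median of positive control wells; inhibitors cause a drop in the FAM fluorescence signal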
Glyco luc inh – N-linked glycosylation inhibition; D54 ERlucT glycosylation luciferase reporter, 24 h; percent of 100 nM tunicamycin response; 360,000 tested, 0.23% active; AID 588692; reporter increase, % at 12.5 µM;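 active = mean luciferase reporter signal, scaled so untreated is 0 and the glycosylation-blocking control 100, at or above a set limit in every replicate; inconclusive = mean reaches the limit but not every replicate does; inactive = mean below the limit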;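 also: luciferase carries N-glycosylation sites so blocking glycosylation raises the light; 0% = median of neutral control wells and 100% = median of 100 nM tunicamycin wells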
CASP6 VEID inh – caspase-6 (human) enzyme inhibition; inhibition, % at 12.5 µM; purified caspase-6, Z-VEID-R110 cleavage fluorescence; 350,000 tested, 0.53% active;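 active = mean inhibition across replicates at least about 35%, with every replicate also reaching that limit, limit read from the data; inconclusive = only one of the two criteria met; inactive = neither criterion met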;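 also: 0% = median of neutral control wells and 100% = no fluorescence left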
Target sequence (P55212 24-179 limits assumed): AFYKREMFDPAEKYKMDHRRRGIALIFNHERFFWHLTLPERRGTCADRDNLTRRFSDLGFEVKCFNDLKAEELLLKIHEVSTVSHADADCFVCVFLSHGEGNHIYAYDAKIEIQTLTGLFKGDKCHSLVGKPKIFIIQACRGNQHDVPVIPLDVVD
Target sequence (P55212 194-293 limits assumed): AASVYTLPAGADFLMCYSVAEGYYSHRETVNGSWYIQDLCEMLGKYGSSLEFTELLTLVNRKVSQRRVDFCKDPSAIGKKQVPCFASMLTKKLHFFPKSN
An asterisk follows results filed as active; i = inactive; ? = inconclusive; . = not tested or not shown; ! = not confirmed by another sample.

SMILES	AF4-AF9 inh	RAD52 anneal inh	RAD54 inh	Glyco luc inh	CASP6 VEID inh
C[C@@H]1CN([C@@H](C)CO)C(=O)c2cccc(NS(=O)(=O)c3cccs3)c2O[C@@H]1CN(C)C(=O)NC1CCCCC1	-2.2	-42.2	0.6	.	-2.0
Cc1noc(C)c1NC(=O)N(C)C[C@H]1Oc2ccc(NS(=O)(=O)c3ccc(F)cc3)cc2C(=O)N([C@@H](C)CO)C[C@@H]1C	0.0	-3.3	5.3	.	0.3
O=c1c2ccccc2nc(SCc2ccccc2F)n1C1CCCC1	-0.1	-18.3	-5.0	-0.6	37.8*
COc1ccccc1/C=C1/SC(=S)N(CCC(=O)Nc2cccnc2)C1=O	-9.3	-133.3	-20.5	-0.2	-5.3
C[C@H]1CN([C@@H](C)CO)C(=O)c2cc(NC(=O)c3ccncc3)ccc2O[C@H]1CN(C)S(=O)(=O)c1ccccc1	-1.1	1.0	-13.3	.	-0.1
C[C@H](NC(=O)C[C@@H]1CC[C@@H](NC(=O)Nc2ccc3c(c2)OCO3)[C@@H](CO)O1)c1ccccc1	0.7	-8.4	3.5	.	-2.8
COc1ccccc1N(CC(=O)NCCSCc1ccccc1Cl)S(C)(=O)=O	-23.0	-12.2	-4.2	-2.1	38.8*
O=C(COc1ncnc2ccccc12)Nc1cccc(S(=O)(=O)N2CCOCC2)c1	.	.	2.1	-0.9	.
CCOc1cc(/C=C2/NC(=O)NC2=O)cc(Br)c1OCc1ccc(C(=O)O)cc1	-2.5	-0.6	.	1.0	43.2*
O=C(NC1CCC1)[C@H]1[C@H](CO)[C@H]2Cn3c(ccc(-c4ccccc4F)c3=O)[C@H]2N1Cc1ccncc1	0.5	71.1*	12.0	.	-2.5
C[C@@H]1CN([C@@H](C)CO)C(=O)c2c(c3ccccc3n2C)-c2ccccc2CO[C@H]1CN(C)Cc1ccc2c(c1)OCCN2C	39.0*	28.1	.	.	-0.1
O=C1O[C@@H](c2ccccc2)[C@@H](c2ccccc2)N2[C@@H](c3ccccc3OCCO)[C@]3(C(=O)Nc4ccc(C#CCCO)cc43)[C@@H](C(=O)N3CCCCCCC3)[C@H]12	-2.6	72.7*	-3.4	.	3.1
Cc1ccc2nc(-c3ccc(SCC(=O)Nc4nc(C)cs4)nc3)[nH]c2c1	.	.	0.5	-3.5	.
COc1ccc(OC)c(N(CC(=O)Nc2ccccc2)S(C)(=O)=O)c1	1.9	-7.2	1.5	1.5	36.6*
O=C([C@@H]1[C@@H](CO)[C@@H]2Cn3c(ccc(C4=CCCCC4)c3=O)[C@H]1N2)N1CCCCC1	-3.5	6.0	0.1	.	-1.9
C[C@@H]1CN([C@@H](C)CO)C(=O)c2cc(NS(=O)(=O)c3cccs3)ccc2O[C@@H](C)CCCCO[C@@H]1CN(C)Cc1ccc(C(F)(F)F)cc1	-0.2	-21.5	-10.2	.	-1.7
COc1ccccc1NC(=O)N1C[C@@H](C)[C@H](OC)CN(C)C(=O)c2ccc(NC(=O)c3ccccn3)cc2OC[C@H]1C	-2.0	.	-2.3	.	-0.4
Cc1cccc(N2CCN(C(=O)CCS(=O)(=O)c3ccc(Br)cc3)CC2C)c1 (centres undefined)	-1.9	-8.9	-0.3	-0.5	66.9*
N#C/C(=C\c1ccc(O)c(O)c1)C(=O)c1ccc(O)c(O)c1	1.2	-247.1	-21.8	-4.7	71.7*
C[C@H](CO)N1C[C@H](C)[C@@H](CN(C)C(=O)Nc2ccc(F)cc2)OCCCC[C@H](C)Oc2ccc(NC(=O)Nc3ccc4c(c3)OCO4)cc2C1=O	48.7*	6.5	0.2	.	2.5
COc1ccc(CCn2c(=N)c(C(=O)NCC3CCCO3)cc3c(=O)n4cccc(C)c4nc32)cc1 (centres undefined)	2.8	-20.5	11.4	40.9*	0.0
COc1ccc2c([N+](=O)[O-])c(Cl)[nH]c2c1	-4.8	4.1	.	2.4	62.7*
Cc1noc(C)c1NC(=O)N[C@H]1C=C[C@H](CC(=O)N2CCN(C)CC2)O[C@@H]1CO	-0.8	-1.5	-4.3	.	0.1
O=C(CCS(=O)(=O)c1ccc(Br)cc1)NCCC1=CCCCC1	-5.8	-4.0	-1.4	0.1	66.3*
C[C@H](CO)N1C[C@H](C)[C@H](CN(C)Cc2ccc(C(F)(F)F)cc2)Oc2ccc(NC(=O)Cn3cnnn3)cc2C1=O	0.3	-26.7	2.1	.	2.1
SMILES	AF4-AF9 inh	RAD52 anneal inh	RAD54 inh	Glyco luc inh	CASP6 VEID inh
C[C@H](CO)N1C[C@H](C)[C@H](CN(C)C(=O)C2CC2)OCc2ccccc2-c2c(n(C)c3ccccc23)C1=O	-3.1	1.4	-9.6	.	0.9
Cc1ccc(-c2cc(NC=O)c3ncc(-c4cccc(C(=O)N(C)C)c4)n3c2)cc1	1.8	-15.4	-7.3	1.0	0.5
C[C@@H]1CN([C@@H](C)CO)C(=O)Cc2cc(NC(=O)Nc3ccc4c(c3)OCO4)ccc2O[C@H]1CN(C)Cc1ccc2c(c1)OCO2	25.4*	-15.0	-5.6	.	0.2
C[C@@H]1CCCCO[C@H](CN(C)C(=O)CCCN(C)C)[C@@H](C)CN([C@H](C)CO)C(=O)c2cc(NS(=O)(=O)c3ccc(Cl)cc3)ccc2O1	-1.7	6.8	6.9	.	-1.0
C[C@H]1CN([C@@H](C)CO)C(=O)Cc2cc(NS(C)(=O)=O)ccc2O[C@H]1CN(C)C(=O)Nc1ccc2c(c1)OCO2	.	.	6.5	.	.
COc1ccc(-c2csc(C(NC(C)=O)c3ccccc3)n2)cc1 (centres undefined)	1.4	-6.4	5.2	1.2	-1.6
NS(=O)(=O)c1ccc(N/N=C/c2ccc(O)c(O)c2O)c([N+](=O)[O-])c1	3.3	-2.3	5.5	1.9	68.2*
COc1ccccc1NC(=O)Cn1nnc(C(=O)NCc2cccs2)c1N	-32.5	-7.7	3.3	28.5*	-2.3
Oc1ccc(Cl)cc1CNc1cccc2cccnc12	-0.6	-6.7	6.3	12.9	83.9*
CCOC(=O)c1c(NC(C)=O)sc2c1CCC(C=O)=C2Sc1ccccc1	12.7	-31.1	-2.9	32.3*	-1.1
COc1ccccc1C#Cc1ccc2c(c1)[C@H]1NCC[C@H]1[C@@H](CO)N2	18.0	54.1*	.	.	0.8
CCn1c(N)nc2c1c(=O)n(C)c(=O)n2C	-7.0	-4.3	-10.3	3.2	-0.2
Cc1noc(C)c1S(=O)(=O)Nc1ccc2c(c1)C(=O)N([C@@H](C)CO)C[C@H](C)[C@H](CN(C)S(=O)(=O)c1ccc(F)cc1)OCCCC[C@@H](C)O2	1.6	-37.5	-1.5	.	2.0
CS(=O)(=O)N(CC(=O)NCCSCc1ccccc1Cl)c1ccccc1F	0.3	-11.5	1.7	-2.2	-0.1
COc1cccc(S(=O)(=O)Nc2ccc3c(c2)[C@H]2C[C@@H](CC(=O)NC4CCCCC4)O[C@H](CO)[C@H]2O3)c1	21.9	66.9*	-29.5	.	63.9*
CC(N)C(=O)NC(C(=O)NC(C)C(=O)Nc1cccc2ccccc12)C(C)C (centres undefined)	7.0	-5.9	9.3	2.2	44.9*
CCCCCc1cc(=O)oc2c(C(CCN(CC)CC)c3cc(OC)c(OC)c(OC)c3)c(OC)cc(OC)c12 (centres undefined)	13.2	57.5*	20.7	-4.2	3.9
